Source: PubChem BioAssay (Tox21)
Inconclusive results are not listed. Active and inactive are the calls of the source. Unless noted, calls follow the shape of the dose curve; as a rule, active = well fitted curve in the direction sought with a large enough effect in the repeat runs; inconclusive = weak or mixed curves; inactive = flat fitted curve, though single readings scatter.

How the values were obtained:
[1] = qHTS assay to test for compound auto fluorescence at 535 nm (green) in HEK293 cells (AID 720680)
[2] = qHTS assay to test for compound auto fluorescence at 460 nm (blue) in HEK293 cell free culture (AID 720681)
In short: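 Compounds were added to cell-free DMEM with 10% FBS and fluorescence read directly. The blue channel used 405 nm excitation and 460 nm emission, with triamterene as the reference fluorophore.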

[3] = qHTS assay to test for compound auto fluorescence at 590 nm (red) in HEK293 cell free culture (AID 720683)
In short: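 Cell-free wells of DMEM with 10% FBS received compound, and intrinsic fluorescence was read at excitation/emission 540/590 nm. Values expressed as equivalence to Rose Bengal sodium.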

[4] = qHTS assay to test for compound auto fluorescence at 590 nm (red) in HepG2 cell free culture (AID 720684)
In short: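 Rose Bengal sodium served as the reference for red signal. Test compounds were dispensed into serum-containing MEM (10% FBS) without cells, and plates were read at 540/590 nm.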

[5] = qHTS assay to test for compound auto fluorescence at 460 nm (blue) in HepG2 cell free culture (AID 720685)
In short: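 Cell-free plates of MEM plus 10% FBS received 23 nL compound or DMSO vehicle; blue-channel (405/460 nm) intensity scored against triamterene as reference fluorophore.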

[6] = qHTS assay to test for compound auto fluorescence at 535 nm (green) in HepG2 cell free culture (AID 720686)
[7] = qHTS assay to test for compound auto fluorescence at 460 nm (blue) in HepG2 cells (AID 720687)
In short: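 HepG2 cells in MEM with 10% FBS, attached overnight at 37 C, were exposed to compound or DMSO for 1 hr at 37 C, 5% CO2. Blue fluorescence was read at 405/460 nm, with triamterene as reference fluorophore.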

[8] = molecular target: Glucocorticoid receptor (Homo sapiens) (UniProt P04150); assay: qHTS assay to identify small molecule agonists of the glucocorticoid receptor (GR) signaling pathway (AID 720691; active = well fitted activation curve with a large enough effect in the signal ratio in the repeat runs, not every such curve was filed as active; the % refers to the signal ratio); settings: GR-bla HeLa, beta-lactamase reporter ratio, 18 h; activation: at 62.4 µM (top of the series)
Glucocorticoid receptor (Homo sapiens), sequence (P04150 whole entry, looked up): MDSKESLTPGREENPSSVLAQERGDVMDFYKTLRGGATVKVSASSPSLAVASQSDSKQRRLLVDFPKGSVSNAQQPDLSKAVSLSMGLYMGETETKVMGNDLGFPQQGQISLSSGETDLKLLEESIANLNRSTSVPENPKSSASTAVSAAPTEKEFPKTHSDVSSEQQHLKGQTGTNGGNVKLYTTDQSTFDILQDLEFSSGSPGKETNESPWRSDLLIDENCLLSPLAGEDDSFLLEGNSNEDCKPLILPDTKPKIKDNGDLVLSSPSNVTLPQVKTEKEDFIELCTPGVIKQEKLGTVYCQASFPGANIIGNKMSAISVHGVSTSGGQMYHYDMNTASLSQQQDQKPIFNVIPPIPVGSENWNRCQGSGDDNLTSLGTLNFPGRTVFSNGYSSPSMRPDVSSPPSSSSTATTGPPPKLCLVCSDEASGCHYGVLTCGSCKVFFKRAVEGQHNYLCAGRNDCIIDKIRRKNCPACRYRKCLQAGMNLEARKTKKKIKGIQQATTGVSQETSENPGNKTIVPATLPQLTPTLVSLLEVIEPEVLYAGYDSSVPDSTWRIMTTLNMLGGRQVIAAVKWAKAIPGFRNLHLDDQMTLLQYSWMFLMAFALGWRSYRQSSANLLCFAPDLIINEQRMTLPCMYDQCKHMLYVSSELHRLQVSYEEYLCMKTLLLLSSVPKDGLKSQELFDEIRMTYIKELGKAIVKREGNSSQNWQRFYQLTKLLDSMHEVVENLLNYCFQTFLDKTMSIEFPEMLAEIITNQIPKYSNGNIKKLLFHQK
In short: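 Agonist-mode qHTS in HeLa cells stably expressing a glucocorticoid-response-element beta-lactamase reporter. Fluorescence intensity read with FRET substrate (2 h, room temperature) after 18 h compound treatment at 37 C.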

[9] = molecular target: Glucocorticoid receptor (Homo sapiens) (UniProt P04150); assay: qHTS assay to identify small molecule antagonists of the glucocorticoid receptor (GR) signaling pathway (AID 720692; active = well fitted inhibition curve with a large enough effect in the signal ratio in the repeat runs, not every such curve was filed as active; the % refers to the signal ratio)
In short: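 Inhibition of dexamethasone-driven (5 nM final) beta-lactamase expression was measured in GRE-reporter HeLa cells over 18 h at 37C. Fluorescence was read after 2 h with the B/G FRET substrate at room temperature.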

[10] = qHTS assay to test for compound auto fluorescence at 535 nm (green) in HEK293 cell free culture (AID 720682)
In short: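 Intrinsic compound fluorescence is measured in culture medium containing 10% FBS, with excitation at 485 nm and detection at 535 nm, referenced to fluorescein.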

Measured: Potency

CN(C)CC/C=C1/c2ccccc2CSc2ccccc21
not listed: [10]
inactive: all other assays above

NC(N)=NCC1COc2ccccc2O1 (configuration not stated)
not listed: [8] | [9] | [10]
inactive: all other assays above

Cc1ccc(/C(=C\CN2CCCC2)c2cccc(/C=C/C(=O)O)n2)cc1
not listed: [10]
inactive: all other assays above

CO[C@H]1O[C@@H]2O[C@@]3(C)CC[C@H]4[C@H](C)CC[C@@H]([C@H]1C)[C@@]24OO3
not listed: [10]
inactive: all other assays above

CC[C@@H](C(=O)O)[C@@H]1O[C@@H]([C@@H](C)[C@H](O)[C@H](C)C(=O)[C@H](CC)[C@H]2O[C@]3(C=C[C@@H](O)[C@]4(CC[C@@](C)([C@H]5CC[C@](O)(CC)[C@H](C)O5)O4)O3)[C@H](C)C[C@@H]2C)[C@@H](C)C[C@@H]1C
not listed: [9] | [10]
inactive: all other assays above

CCCCCCCCCCCCCCCC(=O)OCCC1CCN(CCCN2c3ccccc3Sc3ccc(S(=O)(=O)N(C)C)cc32)CC1
not listed: [10]
inactive: all other assays above

C=C[C@]1(C)C[C@@H](OC(=O)CSC(C)(C)CNC(=O)[C@H](N)C(C)C)[C@]2(C)[C@H](C)CC[C@]3(CCC(=O)[C@H]32)[C@@H](C)[C@@H]1O
not listed: [10]
inactive: all other assays above

Cc1c(O)cc2c(c1C)O[C@](C)(CCC[C@H](C)CCC[C@H](C)CCCC(C)C)CC2
not listed: [7] | [10]
inactive: all other assays above

CCOC(=O)CCC(=O)O[C@H]1[C@H](O[C@@H]2[C@@H](C)[C@H](O[C@H]3C[C@@](C)(OC)[C@@H](O)[C@H](C)O3)[C@@H](C)C(=O)O[C@H](CC)[C@@](C)(O)[C@H](O)[C@@H](C)C(=O)[C@H](C)C[C@@]2(C)O)O[C@H](C)C[C@@H]1N(C)C
not listed: [10]
inactive: all other assays above

CC1(S(=O)(=O)O)CC(=O)c2ccccc2C1=O (configuration not stated)
not listed: [1] | [8] | [9]
inactive: all other assays above

CCCOc1cc(N)ccc1C(=O)OCCN(CC)CC
not listed: [8] | [10]
inactive: all other assays above

COc1cc2c(cc1OC)[C@@H](c1ccccc1)CN(C)CC2
not listed: [10]
inactive: all other assays above

CC1CCCC1
inactive: [1] | [2] | [3] | [4] | [5] | [7]
